Where “and” joins values, the source holds several entries; their conditions need not be identical. Identical values can stand only once. The panel holds about 79,000 compounds, 15% with a hit somewhere; the sample as a whole holds those more often. Some structures have more than one record in an assay (separate samples or runs), and their calls can disagree. Calls of active or inactive are those of the source. Cut-off read from the data, not from the text of the source: active = growth inhibition above about 70%; inactive = the rest.
Columns and labels:
[1] = NCI Yeast Anticancer Drug Screen. Data for the rad52 strain (AID 147);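 note: 0% = growth of vehicle-treated control cultures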; conditions: S. cerevisiae rad52 mutant growth inhibition, stronger effect = higher value
Method in brief: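 Screen used a yeast mutant impaired in DNA repair. After compound exposure, growth was measured. Values reflect inhibition compared with vehicle-treated cells.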

[2] = NCI Yeast Anticancer Drug Screen. Data for the wt1 strain (AID 149);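 note: 0% = growth of vehicle-treated wt1 cultures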; conditions: S. cerevisiae wt1 strain (SPY 50644) growth inhibition, stronger effect = higher value
Method in brief: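 The wt1 strain was treated with compounds, and growth was compared with vehicle-treated cultures to give inhibition.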

[3] = NCI Yeast Anticancer Drug Screen. Data for the rad50EPP+ strain (AID 151);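 note: 0% = growth of vehicle-treated control cultures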; conditions: S. cerevisiae rad50 mutant strain, stronger effect = higher value
Method in brief: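 Exposing the rad50EPP+ strain to each compound, growth was compared with vehicle-only cultures to give inhibition.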

[4] = NCI Yeast Anticancer Drug Screen. Data for the mgt1 strain (AID 153); conditions: S. cerevisiae mgt1 mutant growth inhibition, stronger effect = higher value
Method in brief: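 Genetically defined yeast (mgt1) treated with compound; inhibition of growth expressed against vehicle-treated controls.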

[5] = NCI Yeast Anticancer Drug Screen. Data for the rad50 strain (AID 155);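 note: 0% = growth of vehicle-only cultures of the same strain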; conditions: S. cerevisiae rad50 strain growth inhibition, stronger effect = higher value
Method in brief: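 Cells are treated with compound, grown, and their growth is then scored against vehicle-only cultures of the same repair-deficient yeast strain.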

[6] = NCI Yeast Anticancer Drug Screen. Data for the mec2-1 strain (AID 157); conditions: S. cerevisiae mec2-1 strain, stronger effect = higher value
Method in brief: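 Readout is yeast growth inhibition, normalised to vehicle-treated controls, in the mec2-1 strain exposed to compound.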

[7] = NCI Yeast Anticancer Drug Screen. Data for the rad14 strain (AID 159);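 note: 0% = growth of vehicle-treated control cultures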; conditions: S. cerevisiae rad14 strain growth inhibition, stronger effect = higher value
Method in brief: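 Readout: yeast growth inhibition, referenced to vehicle-only cultures. Strain bears a defined alteration in DNA damage repair.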

[8] = NCI Yeast Anticancer Drug Screen. Data for the sgs1 mgt1 strain (AID 161);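 note: 0% = growth of cultures given vehicle only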; conditions: S. cerevisiae sgs1 mgt1 strain, stronger effect = higher value
Method in brief: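 This yeast growth screen uses a strain with defined DNA-repair lesions; compound-treated growth is compared with vehicle-treated growth.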

[9] = NCI Yeast Anticancer Drug Screen. Data for the CLN2oe strain (AID 163);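 note: 0% = growth of vehicle-only control cultures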; conditions: S. cerevisiae CLN2oe strain, stronger effect = higher value
Method in brief: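 Values reflect how much compound exposure reduced yeast growth, referenced to vehicle-exposed cells. Assay organism is a strain with a defined genetic change affecting cell-cycle control.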

[10] = NCI Yeast Anticancer Drug Screen. Data for the cln2 rad14 strain (AID 165);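 note: 0% = growth equal to vehicle treated cultures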; conditions: S. cerevisiae cln2 rad14 strain, stronger effect = higher value
Method in brief: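 Relative to vehicle controls, growth inhibition of compound-treated cln2 rad14 yeast was recorded.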

[11] = NCI Yeast Anticancer Drug Screen. Data for the bub3 strain (AID 167); conditions: S. cerevisiae bub3 mutant strain, stronger effect = higher value
Method in brief: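 Part of a panel of yeast mutants defective in DNA damage repair or cell cycle regulation. Each strain is grown with compound, and inhibition is calculated relative to solvent-treated cultures.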

[12] = NCI Yeast Anticancer Drug Screen. Data for the wt2 strain (AID 169);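 note: 0% = growth of vehicle-treated yeast cultures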; conditions: S. cerevisiae wt2 strain growth inhibition, stronger effect = higher value
Method in brief: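 Values express reduction in yeast growth under compound treatment, referenced to vehicle-treated cells.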

[13] = NCI Yeast Anticancer Drug Screen. Data for the mlh1 strain (AID 171);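 note: 0% = growth of vehicle-treated control cultures of the same strain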; conditions: S. cerevisiae mlh1 strain growth inhibition, stronger effect = higher value
Method in brief: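 Steps: expose the defined-mutant yeast strain to compound; expose a parallel culture to vehicle; measure growth; express compound effect as inhibition relative to the vehicle culture.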

[14] = NCI Yeast Anticancer Drug Screen. Data for the sgs1 strain (AID 173);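 note: 0% = growth of vehicle-only control cultures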; conditions: S. cerevisiae sgs1 mutant, stronger effect = higher value
Method in brief: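 Treat defined-mutant yeast with compound; measure growth; calculate inhibition relative to vehicle-treated cells.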

[15] = NCI Yeast Anticancer Drug Screen. Data for the mlh1 rad18 strain (AID 175); conditions: S. cerevisiae mlh1 rad18 strain growth inhibition, stronger effect = higher value
Method in brief: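 Test agents were incubated with a yeast strain of defined genotype (DNA damage repair defect). Inhibition of growth was derived by comparison with vehicle-exposed cultures.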

[16] = NCI Yeast Anticancer Drug Screen. Data for the rad18 strain (AID 177); conditions: S. cerevisiae rad18 mutant growth inhibition, stronger effect = higher value
Method in brief: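 A genetically defined yeast mutant impaired in DNA damage repair was treated with test compounds, then its growth was measured against cultures receiving vehicle alone.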

[17] = at 5.0 µM (retest, dose inferred, filed as 0.5)
[18] = at 50.0 µM (retest, dose inferred, filed as 5.0)

Measured: growth inhibition

C=C1C(=O)OC2CC1C(OC(C)=O)C/C(C)=C/CC/C(C)=C\CCC2(C)O (stereo unspecified)
18% (inactive) and 82% (active): [6]; [17]
36% (inactive) and 90% (active): [11]; [17]
24% (inactive) and 99% (active): [8]; [17]
51% (inactive) and 97% (active): [10]; [18]
60% (inactive) and 95% (active): [15]; [17]
67% (inactive) and 99% (active): [8]; [18]
63% (inactive) and 98% (active): [5]; [18]
24% (inactive) and 85% (active): [5]; [17]
inactive: [1]; at 1.2 µM -5% | [1]; at 3.7 µM 1% | [1]; at 11.0 µM 15% | [1]; at 33.0 µM 33% | [2]; at 1.2 µM 3% | [2]; at 3.7 µM 11% | [2]; at 11.0 µM 13% | [2]; at 33.0 µM 30% | [3]; at 1.2 µM 15% | [3]; at 3.7 µM 42% | [3]; at 11.0 µM 40% | [3]; at 33.0 µM 31% | [3]; at 100.0 µM 18% | [4]; at 1.2 µM -14% | [4]; at 3.7 µM 3% | [4]; at 11.0 µM 13% | [4]; at 33.0 µM 28% | [5]; at 1.2 µM -3% | [5]; at 3.7 µM 9% | [5]; at 11.0 µM 17% | [5]; at 33.0 µM 40% | [6]; at 1.2 µM 11% | [6]; at 3.7 µM 17% | [6]; at 11.0 µM 23% | [6]; at 33.0 µM 37% | [7]; at 1.2 µM 5% | [7]; at 3.7 µM 17% | [7]; at 11.0 µM 31% | [7]; at 33.0 µM 44% | [9]; at 1.2 µM -17% | [9]; at 3.7 µM 9% | [9]; at 11.0 µM 20% | [9]; at 33.0 µM 13% | [10]; [17] 6% and 31% | [11]; at 1.2 µM 6% | [11]; at 3.7 µM -8% | [11]; at 11.0 µM 4% | [11]; at 33.0 µM 24% | [12]; at 1.2 µM -2% | [12]; at 3.7 µM -4% | [12]; at 11.0 µM 12% | [12]; at 33.0 µM 17% | [13]; at 1.2 µM -5% | [13]; at 3.7 µM 19% | [13]; at 11.0 µM 28% | [13]; at 33.0 µM 51% | [14]; at 1.2 µM 13% | [14]; at 3.7 µM 27% | [14]; at 11.0 µM 40% | [14]; at 33.0 µM 55% | [16]; at 1.2 µM -15% | [16]; at 3.7 µM 1% | [16]; at 11.0 µM 15% | [16]; at 33.0 µM 49%
active: [1]; at 100.0 µM 88% | [2]; at 100.0 µM 85% | [4]; at 100.0 µM 80% | [5]; at 50.0 µM 81.5% and 88.8% | [5]; at 100.0 µM 86% | [6]; [18] 79% and 99% | [6]; at 50.0 µM 81.7% and 91.2% | [6]; at 100.0 µM 89% | [7]; at 100.0 µM 87% | [8]; at 50.0 µM 71.2% and 87.9% | [9]; at 100.0 µM 85% | [10]; at 50.0 µM 78.8% and 89.3% | [11]; [18] 85% and 99% | [11]; at 50.0 µM 84.5% and 90.7% | [11]; at 100.0 µM 85% | [12]; at 100.0 µM 93% | [13]; at 100.0 µM 89% | [14]; at 100.0 µM 90% | [15]; [18] 97% | [15]; at 50.0 µM 85.5% and 86.8% | [16]; at 100.0 µM 91%

CC(C)OC(=O)Nc1ccc2nc(-c3cscn3)[nH]c2c1
inactive: [1]; at 1.2 µM -3% | [1]; at 3.7 µM -5% | [1]; at 11.0 µM -3% | [1]; at 33.0 µM 1% | [2]; at 1.2 µM -1% | [2]; at 3.7 µM 3% | [2]; at 11.0 µM -1% | [2]; at 33.0 µM -2% | [2]; at 100.0 µM 50% | [3]; at 1.2 µM 9% | [3]; at 3.7 µM 16% | [3]; at 11.0 µM 23% | [3]; at 33.0 µM 31% | [3]; at 100.0 µM 44% | [4]; at 1.2 µM -5% | [4]; at 3.7 µM -7% | [4]; at 11.0 µM -15% | [4]; at 33.0 µM 4% | [5]; at 1.2 µM -1% | [5]; at 3.7 µM -1% | [5]; [17] -4% | [5]; at 11.0 µM -3% | [5]; at 33.0 µM 10% | [5]; [18] 51% | [5]; at 50.0 µM 17.8% | [6]; at 1.2 µM 2% | [6]; at 3.7 µM 5% | [6]; [17] -4% | [6]; at 11.0 µM 8% | [6]; at 33.0 µM 16% | [6]; [18] 23% | [6]; at 50.0 µM -3.75% | [7]; at 1.2 µM -4% | [7]; at 3.7 µM -6% | [7]; at 11.0 µM -4% | [7]; at 33.0 µM 16% | [8]; [17] 1% | [8]; [18] 39% | [9]; at 1.2 µM -8% | [9]; at 3.7 µM -20% | [9]; at 11.0 µM -18% | [9]; at 33.0 µM -13% | [9]; at 100.0 µM 56% | [10]; [17] 8% | [10]; [18] 19% | [10]; at 50.0 µM 12.8% | [11]; at 1.2 µM -3% | [11]; at 3.7 µM -2% | [11]; [17] -1% | [11]; at 11.0 µM 4% | [11]; at 33.0 µM 25% | [11]; at 50.0 µM 7.85% | [12]; at 1.2 µM -1% | [12]; at 3.7 µM -2% | [12]; at 11.0 µM -4% | [12]; at 33.0 µM 2% | [13]; at 1.2 µM 1% | [13]; at 3.7 µM 1% | [13]; at 11.0 µM 3% | [13]; at 33.0 µM 16% | [14]; at 1.2 µM 2% | [14]; at 3.7 µM 3% | [14]; at 11.0 µM 8% | [14]; at 33.0 µM 18% | [15]; [17] 11% | [16]; at 1.2 µM -2% | [16]; at 3.7 µM -4% | [16]; at 11.0 µM -3% | [16]; at 33.0 µM 4%
active: [1]; at 100.0 µM 87% | [4]; at 100.0 µM 98% | [5]; at 100.0 µM 90% | [6]; at 100.0 µM 81% | [7]; at 100.0 µM 99% | [8]; at 50.0 µM 76% | [11]; [18] 81% | [11]; at 100.0 µM 97% | [12]; at 100.0 µM 97% | [13]; at 100.0 µM 96% | [14]; at 100.0 µM 97% | [15]; [18] 87% | [15]; at 50.0 µM 93.1% | [16]; at 100.0 µM 97%

Reference: PubChem BioAssay (NCI)
